The target of this assay is T1, Ephrin type-B receptor 4 (Homo sapiens) (UniProt P54760).
T1 sequence (whole entry): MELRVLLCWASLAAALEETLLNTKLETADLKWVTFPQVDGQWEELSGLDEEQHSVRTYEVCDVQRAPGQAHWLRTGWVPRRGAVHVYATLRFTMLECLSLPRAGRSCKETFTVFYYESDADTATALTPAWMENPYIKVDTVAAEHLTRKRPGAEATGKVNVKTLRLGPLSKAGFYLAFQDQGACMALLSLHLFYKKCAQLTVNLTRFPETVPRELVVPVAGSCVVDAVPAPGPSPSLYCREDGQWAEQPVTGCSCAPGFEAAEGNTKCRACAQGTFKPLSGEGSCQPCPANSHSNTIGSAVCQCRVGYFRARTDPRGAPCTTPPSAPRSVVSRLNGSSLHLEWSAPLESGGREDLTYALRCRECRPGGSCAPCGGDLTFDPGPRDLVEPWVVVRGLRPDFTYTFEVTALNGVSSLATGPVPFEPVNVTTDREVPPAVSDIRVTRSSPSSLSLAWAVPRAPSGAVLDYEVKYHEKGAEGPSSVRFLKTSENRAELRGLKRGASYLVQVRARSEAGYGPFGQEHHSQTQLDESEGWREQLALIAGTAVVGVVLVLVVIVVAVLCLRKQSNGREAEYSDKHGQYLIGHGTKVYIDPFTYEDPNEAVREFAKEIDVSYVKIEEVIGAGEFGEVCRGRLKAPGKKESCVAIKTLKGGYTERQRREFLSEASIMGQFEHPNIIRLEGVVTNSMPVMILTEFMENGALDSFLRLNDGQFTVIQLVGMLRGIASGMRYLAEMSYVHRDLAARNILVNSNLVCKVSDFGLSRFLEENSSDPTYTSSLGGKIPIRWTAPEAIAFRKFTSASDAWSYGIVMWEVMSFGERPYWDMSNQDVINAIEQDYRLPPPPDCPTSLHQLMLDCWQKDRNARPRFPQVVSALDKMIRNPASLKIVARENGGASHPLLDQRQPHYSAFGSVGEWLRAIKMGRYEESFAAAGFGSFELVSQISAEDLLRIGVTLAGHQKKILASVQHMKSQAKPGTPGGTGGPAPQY
To be noted: at 0.1 µM.
Usually inhibition stands for the drop in the measured response relative to a control, in per cent. As to `CCCN(CCS(C)(=O)=O)Cc1ccc(-c2ccc3ncnc(Nc4ccc(OCc5cccc(F)c5)c(Cl)c4)c3c2)o1`, the inhibition was 3.87%. Regarding `Cc1ccc2c(-c3ccnc(Nc4ccccc4)n3)c(-c3ccc(F)cc3)nn2n1`, the inhibition turned out to be 12.9%. For `Fc1ccc(-c2cc(-c3c[nH]nc3-c3ccccn3)ccn2)cc1` the value was 3.71%; for `FC(F)(F)c1cccc(-c2nn3ncccc3c2-c2ccnc(Nc3ccc4c(c3)OCCO4)n2)c1`, 2.8%; for `N#Cc1c(NC(=O)CN2CCOCC2)sc2c1CCCC2`, 2.41%. `c1ccc(COc2ccc(Nc3ncnc4ccc(-c5ccco5)cc34)cc2)cc1`: the inhibition is -0.6%. For the molecule `Fc1ccc(-c2nn3ccccc3c2-c2ccncc2)cc1`, the inhibition was found to be 1.73%. As to `Cc1cccc(Nc2ncc(-c3ccccc3)o2)c1`, the inhibition was 2.8%. As for `COc1cc2c(cc1Nc1nc(Nc3ccsc3C(N)=O)c3cc[nH]c3n1)N(C(=O)CN(C)C)CCC2(C)C`, the inhibition amounted to 2.71%. For `c1cc(-c2cnn3nc(N4CCOCC4)ccc23)nc(NC2CC2)n1` the value was 0.45%.

Consider `CC(=O)NCc1cccc(C#Cc2cncnc2Nc2ccc(OCc3cccc(F)c3)c(Cl)c2)c1`, for which the inhibition came out at 0.57%. For `CC(=O)Nc1cccc(C#Cc2cncnc2Nc2ccc(OCc3cccc(F)c3)c(Cl)c2)c1` the value was 1.66%. To `Nc1nc(-c2cccc(Cl)c2)c(-c2ccc3ncccc3n2)s1` belongs 2.58%; to `COc1ccc(-c2oc3ncnc(N)c3c2-c2ccc(NC(=O)Nc3cc(C(F)(F)F)ccc3F)cc2)cc1`, 83.7%; to `CC(C)(CO)CNC(=O)c1ccc2c(c1)/C(=N/Nc1ccc(S(N)(=O)=O)cc1)C(=O)N2`, -2.31%. To `CCNC(=O)O[C@H]1CN[C@H](C#Cc2cc3ncnc(Nc4ccc(OCc5cccc(F)c5)c(Cl)c4)c3s2)C1` belongs 3.25%.

These data come from ChEMBL document CHEMBL1961873, “Compounds: GSK PKIS; Assays: Nanosyn kinase panel” (2012).
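Note: each value is a mean percent inhibition.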
